# Reference: publication PMC7862700, “An all-to-all approach to the identification of sequence-specific readers for epigenetic DNA modifications on cytosine”
# Columns and labels:
# Assay in all cases: DAPPL (digital affinity profiling via proximity ligation, sequencing); 10 mM Tris-HCl pH 7.5, 50 mM NaCl, 1 mM DTT, 4% glycerol, room temperature, 30 min; GST-TFs on glutathione beads, 16-mer random dsDNA library, 0.1% formaldehyde crosslink after washing; high values mean tight binding
# FEV = biological target: T1, FEV (Homo sapiens, UniProt Q99581 1-238); conditions: protein: recombinant; tags: N-terminal GST; dsDNA, one strand shown
# T1 sequence: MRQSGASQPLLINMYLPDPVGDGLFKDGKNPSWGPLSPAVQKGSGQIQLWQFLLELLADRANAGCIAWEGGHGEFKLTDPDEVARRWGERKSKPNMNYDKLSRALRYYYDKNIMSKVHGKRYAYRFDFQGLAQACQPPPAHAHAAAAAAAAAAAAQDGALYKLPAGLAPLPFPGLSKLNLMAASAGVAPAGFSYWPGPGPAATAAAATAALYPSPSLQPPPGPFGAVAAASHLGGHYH
# How it was run: (§1)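 Each value of binding signal is a hexamer's read frequency for a factor divided by the same hexamer's frequency in the tag-only sample. Barcoded, bead-captured GST fusions of human transcription factors made in yeast were pooled with that sample and incubated with 200 nmole of a random double-stranded 16-mer DNA library in Tris/NaCl/DTT/glycerol buffer at room temperature for 30 min. Washing, 0.1% formaldehyde crosslinking, proximity ligation, PCR and Illumina NextSeq500 sequencing followed.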
# ETV5 = ETV5 (Homo sapiens, UniProt P41161 1-510); conditions: protein: recombinant; tags: N-terminal GST; dsDNA, one strand shown
# How it was run: as §1
# HSF1 = HSF1 (Homo sapiens, UniProt Q00613 1-529); conditions: protein: recombinant; tags: N-terminal GST; chain copies: 3; dsDNA, one strand shown
# How it was run: as §1
# SPIC = biological target: T2, SPIC (Homo sapiens, UniProt Q8N5J4 1-248); conditions: protein: recombinant; tags: N-terminal GST; dsDNA, one strand shown
# T2 sequence: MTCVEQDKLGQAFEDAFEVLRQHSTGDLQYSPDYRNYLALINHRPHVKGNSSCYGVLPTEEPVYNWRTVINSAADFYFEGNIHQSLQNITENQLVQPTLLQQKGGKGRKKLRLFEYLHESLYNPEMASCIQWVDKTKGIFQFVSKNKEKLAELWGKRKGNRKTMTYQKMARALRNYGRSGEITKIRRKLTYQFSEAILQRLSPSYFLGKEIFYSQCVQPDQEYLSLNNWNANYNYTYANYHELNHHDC
# How it was run: as §1
# ELF4 = ELF4 (Homo sapiens, UniProt Q99607 1-663); conditions: protein: recombinant; tags: N-terminal GST; dsDNA, one strand shown
# How it was run: as §1
# ELK4 = biological target: T3, ELK4 (Homo sapiens, UniProt P28324-2 1-405); conditions: protein: recombinant; tags: N-terminal GST; dsDNA, one strand shown
# T3 sequence: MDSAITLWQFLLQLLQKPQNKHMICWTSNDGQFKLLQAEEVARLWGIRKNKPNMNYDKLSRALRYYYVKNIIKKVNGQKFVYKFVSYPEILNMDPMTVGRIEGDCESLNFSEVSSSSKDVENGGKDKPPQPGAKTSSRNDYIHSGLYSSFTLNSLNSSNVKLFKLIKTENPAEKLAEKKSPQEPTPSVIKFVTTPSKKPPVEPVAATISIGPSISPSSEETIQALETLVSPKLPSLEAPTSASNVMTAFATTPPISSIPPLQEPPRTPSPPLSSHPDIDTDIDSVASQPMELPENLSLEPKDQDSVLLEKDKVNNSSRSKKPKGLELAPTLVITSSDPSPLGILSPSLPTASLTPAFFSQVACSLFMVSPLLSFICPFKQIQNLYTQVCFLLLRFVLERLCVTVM
# How it was run: as §1
# ETV2 = biological target: T4, ETV2 (Homo sapiens, UniProt O00321 1-342); conditions: protein: recombinant; tags: N-terminal GST; dsDNA, one strand shown
# T4 sequence: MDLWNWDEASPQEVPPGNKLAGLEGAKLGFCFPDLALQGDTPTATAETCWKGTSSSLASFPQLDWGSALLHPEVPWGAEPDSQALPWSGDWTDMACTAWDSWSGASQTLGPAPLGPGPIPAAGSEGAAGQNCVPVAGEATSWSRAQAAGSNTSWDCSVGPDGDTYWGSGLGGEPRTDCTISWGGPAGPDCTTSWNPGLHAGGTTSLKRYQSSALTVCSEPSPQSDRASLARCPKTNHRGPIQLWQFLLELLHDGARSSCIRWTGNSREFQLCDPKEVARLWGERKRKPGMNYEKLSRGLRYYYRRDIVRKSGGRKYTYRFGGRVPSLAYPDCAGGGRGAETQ
# How it was run: as §1
# ELF3 = biological target: T5, ELF3 (Homo sapiens, UniProt P78545 1-371); conditions: protein: recombinant; tags: N-terminal GST; dsDNA, one strand shown
# T5 sequence: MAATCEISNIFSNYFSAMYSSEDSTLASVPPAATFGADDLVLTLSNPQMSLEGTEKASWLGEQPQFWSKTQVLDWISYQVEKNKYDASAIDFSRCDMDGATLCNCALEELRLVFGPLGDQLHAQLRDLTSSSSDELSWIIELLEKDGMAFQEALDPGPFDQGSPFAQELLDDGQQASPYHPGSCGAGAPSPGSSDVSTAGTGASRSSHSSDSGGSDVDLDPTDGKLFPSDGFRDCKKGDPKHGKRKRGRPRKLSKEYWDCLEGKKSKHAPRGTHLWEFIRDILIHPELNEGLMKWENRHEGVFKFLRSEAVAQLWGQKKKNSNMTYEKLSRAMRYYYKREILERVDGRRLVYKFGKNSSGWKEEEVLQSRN
# How it was run: as §1
# CRX = CRX (Homo sapiens, UniProt O43186 1-299); conditions: protein: recombinant; tags: N-terminal GST; dsDNA, one strand shown
# How it was run: as §1
# ETV1 = ETV1 (Homo sapiens, UniProt P50549 1-477); conditions: protein: recombinant; tags: N-terminal GST; dsDNA, one strand shown
# How it was run: as §1
# ERF = biological target: T6, ERF (Homo sapiens, UniProt P50548 1-548); conditions: protein: recombinant; tags: N-terminal GST; dsDNA, one strand shown
# T6 sequence: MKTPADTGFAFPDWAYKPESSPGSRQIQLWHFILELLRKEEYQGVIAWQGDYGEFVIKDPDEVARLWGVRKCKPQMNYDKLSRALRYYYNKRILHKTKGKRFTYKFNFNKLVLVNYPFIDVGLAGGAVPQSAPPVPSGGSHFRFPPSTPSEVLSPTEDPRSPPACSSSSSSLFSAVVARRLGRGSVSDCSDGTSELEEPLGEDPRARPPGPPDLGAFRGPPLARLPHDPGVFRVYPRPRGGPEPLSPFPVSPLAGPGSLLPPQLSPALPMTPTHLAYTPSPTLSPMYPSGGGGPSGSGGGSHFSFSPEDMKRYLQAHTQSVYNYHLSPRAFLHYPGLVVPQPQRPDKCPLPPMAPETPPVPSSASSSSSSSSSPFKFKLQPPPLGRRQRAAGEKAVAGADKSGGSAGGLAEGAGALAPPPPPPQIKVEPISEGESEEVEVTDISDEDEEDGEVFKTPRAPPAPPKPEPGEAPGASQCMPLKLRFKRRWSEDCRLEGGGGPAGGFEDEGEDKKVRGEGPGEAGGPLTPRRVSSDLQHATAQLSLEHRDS
# How it was run: as §1
# ETV3L = biological target: T7, ETV3L (Homo sapiens, UniProt Q6ZN32 1-361); conditions: protein: recombinant; tags: N-terminal GST; dsDNA, one strand shown
# T7 sequence: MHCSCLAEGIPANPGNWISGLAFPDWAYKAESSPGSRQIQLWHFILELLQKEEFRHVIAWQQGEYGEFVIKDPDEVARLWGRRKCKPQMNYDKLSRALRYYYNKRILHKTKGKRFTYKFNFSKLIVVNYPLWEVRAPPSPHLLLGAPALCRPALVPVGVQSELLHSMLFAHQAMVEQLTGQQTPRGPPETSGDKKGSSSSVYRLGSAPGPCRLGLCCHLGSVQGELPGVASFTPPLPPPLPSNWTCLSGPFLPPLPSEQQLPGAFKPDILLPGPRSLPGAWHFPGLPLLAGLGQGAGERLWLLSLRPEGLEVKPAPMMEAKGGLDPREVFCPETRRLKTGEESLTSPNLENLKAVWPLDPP
# How it was run: as §1
# ETS2 = biological target: T8, ETS2 (Homo sapiens, UniProt P15036 1-469); conditions: protein: recombinant; tags: N-terminal GST; dsDNA, one strand shown
# T8 sequence: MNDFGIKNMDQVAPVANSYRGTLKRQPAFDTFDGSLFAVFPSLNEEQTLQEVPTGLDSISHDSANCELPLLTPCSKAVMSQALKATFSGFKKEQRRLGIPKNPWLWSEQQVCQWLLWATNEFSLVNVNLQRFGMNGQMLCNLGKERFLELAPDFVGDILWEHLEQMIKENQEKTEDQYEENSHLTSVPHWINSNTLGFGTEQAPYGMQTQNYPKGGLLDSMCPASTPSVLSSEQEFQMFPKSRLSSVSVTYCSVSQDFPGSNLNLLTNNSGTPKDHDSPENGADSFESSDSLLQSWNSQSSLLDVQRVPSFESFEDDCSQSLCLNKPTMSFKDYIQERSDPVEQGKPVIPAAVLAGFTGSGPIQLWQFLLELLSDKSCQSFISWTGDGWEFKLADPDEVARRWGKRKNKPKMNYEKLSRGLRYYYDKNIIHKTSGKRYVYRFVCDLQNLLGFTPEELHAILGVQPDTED
# How it was run: as §1
# SPDEF = biological target: T9, SPDEF (Homo sapiens, UniProt O95238 1-335); conditions: protein: recombinant; tags: N-terminal GST; dsDNA, one strand shown
# T9 sequence: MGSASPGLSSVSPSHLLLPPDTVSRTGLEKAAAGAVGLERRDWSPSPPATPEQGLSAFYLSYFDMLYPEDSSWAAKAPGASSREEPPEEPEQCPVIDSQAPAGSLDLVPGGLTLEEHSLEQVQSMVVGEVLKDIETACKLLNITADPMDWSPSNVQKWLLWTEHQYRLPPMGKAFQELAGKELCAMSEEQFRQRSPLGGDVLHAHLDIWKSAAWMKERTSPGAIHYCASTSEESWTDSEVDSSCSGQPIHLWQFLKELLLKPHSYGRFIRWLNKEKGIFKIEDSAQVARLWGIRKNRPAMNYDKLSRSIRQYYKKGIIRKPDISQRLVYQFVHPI
# How it was run: as §1
# ETV7 = biological target: T10, ETV7 (Homo sapiens, UniProt Q9Y603 1-341); conditions: protein: recombinant; tags: N-terminal GST; dsDNA, one strand shown
# T10 sequence: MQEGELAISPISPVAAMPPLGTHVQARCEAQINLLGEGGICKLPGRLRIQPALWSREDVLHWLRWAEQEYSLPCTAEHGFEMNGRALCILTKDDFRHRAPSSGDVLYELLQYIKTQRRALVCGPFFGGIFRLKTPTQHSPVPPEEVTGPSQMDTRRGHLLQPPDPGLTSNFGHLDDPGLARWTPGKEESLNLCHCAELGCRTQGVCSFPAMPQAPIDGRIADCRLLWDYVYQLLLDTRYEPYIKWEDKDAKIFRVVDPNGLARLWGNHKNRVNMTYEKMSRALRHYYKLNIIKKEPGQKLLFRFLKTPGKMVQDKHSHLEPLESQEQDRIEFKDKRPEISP
# How it was run: as §1
# ELF5 = biological target: T11, ELF5 (Homo sapiens, UniProt Q9UKW6-2 1-255); conditions: protein: recombinant; tags: N-terminal GST; dsDNA, one strand shown
# T11 sequence: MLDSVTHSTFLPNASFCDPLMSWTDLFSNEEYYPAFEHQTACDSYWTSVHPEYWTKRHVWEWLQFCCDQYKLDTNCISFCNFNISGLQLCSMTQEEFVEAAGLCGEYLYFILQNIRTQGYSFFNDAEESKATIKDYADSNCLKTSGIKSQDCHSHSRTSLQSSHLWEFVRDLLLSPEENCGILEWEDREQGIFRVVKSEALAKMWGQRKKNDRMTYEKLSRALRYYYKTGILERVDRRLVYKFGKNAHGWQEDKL
# How it was run: as §1
# ETV3 = biological target: T12, ETV3 (Homo sapiens, UniProt P41162-2 1-143); conditions: protein: recombinant; tags: N-terminal GST; dsDNA, one strand shown
# T12 sequence: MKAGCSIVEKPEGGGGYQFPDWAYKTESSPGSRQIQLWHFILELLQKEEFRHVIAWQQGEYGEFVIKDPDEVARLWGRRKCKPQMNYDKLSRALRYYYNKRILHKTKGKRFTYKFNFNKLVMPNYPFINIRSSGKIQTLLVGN
# How it was run: as §1
# ETV6 = ETV6 (Homo sapiens, UniProt P41212 1-452); conditions: protein: recombinant; tags: N-terminal GST; dsDNA, one strand shown
# How it was run: as §1
# Sequence of ELF4 (Q99607 whole entry): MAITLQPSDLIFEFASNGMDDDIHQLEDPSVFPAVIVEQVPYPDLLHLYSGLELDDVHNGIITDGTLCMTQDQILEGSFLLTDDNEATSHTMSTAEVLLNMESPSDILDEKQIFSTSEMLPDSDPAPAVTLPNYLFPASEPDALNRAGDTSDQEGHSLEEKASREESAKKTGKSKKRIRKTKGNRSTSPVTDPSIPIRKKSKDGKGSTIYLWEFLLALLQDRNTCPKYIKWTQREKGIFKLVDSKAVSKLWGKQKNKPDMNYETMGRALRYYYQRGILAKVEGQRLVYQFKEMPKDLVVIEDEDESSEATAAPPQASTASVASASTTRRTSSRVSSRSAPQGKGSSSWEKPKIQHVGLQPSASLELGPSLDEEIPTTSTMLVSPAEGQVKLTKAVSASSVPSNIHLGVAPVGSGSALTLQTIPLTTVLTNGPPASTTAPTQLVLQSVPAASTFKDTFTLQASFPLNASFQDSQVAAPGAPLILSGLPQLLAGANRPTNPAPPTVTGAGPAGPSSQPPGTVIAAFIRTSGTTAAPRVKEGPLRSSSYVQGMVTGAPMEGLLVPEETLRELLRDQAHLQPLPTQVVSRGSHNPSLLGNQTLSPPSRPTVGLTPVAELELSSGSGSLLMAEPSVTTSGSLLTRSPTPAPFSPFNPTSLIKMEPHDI
# Sequence of HSF1 (Q00613 whole entry): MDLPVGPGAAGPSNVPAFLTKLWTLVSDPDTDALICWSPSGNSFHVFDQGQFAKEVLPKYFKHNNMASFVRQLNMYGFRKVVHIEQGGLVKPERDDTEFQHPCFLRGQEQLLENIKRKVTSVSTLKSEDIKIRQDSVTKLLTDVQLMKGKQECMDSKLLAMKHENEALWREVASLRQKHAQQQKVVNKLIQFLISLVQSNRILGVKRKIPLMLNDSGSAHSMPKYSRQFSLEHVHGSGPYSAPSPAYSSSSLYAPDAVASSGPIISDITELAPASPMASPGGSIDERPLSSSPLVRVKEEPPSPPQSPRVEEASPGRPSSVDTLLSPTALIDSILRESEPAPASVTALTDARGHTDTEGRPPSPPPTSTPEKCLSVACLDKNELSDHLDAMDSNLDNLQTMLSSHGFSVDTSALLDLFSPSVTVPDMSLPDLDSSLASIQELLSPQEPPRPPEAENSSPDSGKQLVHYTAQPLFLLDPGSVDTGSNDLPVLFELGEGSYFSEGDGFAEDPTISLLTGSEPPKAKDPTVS
# Sequence of CRX (O43186 whole entry): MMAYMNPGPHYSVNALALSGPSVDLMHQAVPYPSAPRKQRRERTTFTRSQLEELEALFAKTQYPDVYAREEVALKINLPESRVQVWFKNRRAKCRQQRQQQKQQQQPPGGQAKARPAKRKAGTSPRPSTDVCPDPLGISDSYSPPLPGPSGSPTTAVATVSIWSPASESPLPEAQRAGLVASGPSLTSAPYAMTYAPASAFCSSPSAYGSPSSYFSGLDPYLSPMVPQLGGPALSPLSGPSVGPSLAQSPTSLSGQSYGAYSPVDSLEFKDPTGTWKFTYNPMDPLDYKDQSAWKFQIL
# Sequence of ETV6 (P41212 whole entry): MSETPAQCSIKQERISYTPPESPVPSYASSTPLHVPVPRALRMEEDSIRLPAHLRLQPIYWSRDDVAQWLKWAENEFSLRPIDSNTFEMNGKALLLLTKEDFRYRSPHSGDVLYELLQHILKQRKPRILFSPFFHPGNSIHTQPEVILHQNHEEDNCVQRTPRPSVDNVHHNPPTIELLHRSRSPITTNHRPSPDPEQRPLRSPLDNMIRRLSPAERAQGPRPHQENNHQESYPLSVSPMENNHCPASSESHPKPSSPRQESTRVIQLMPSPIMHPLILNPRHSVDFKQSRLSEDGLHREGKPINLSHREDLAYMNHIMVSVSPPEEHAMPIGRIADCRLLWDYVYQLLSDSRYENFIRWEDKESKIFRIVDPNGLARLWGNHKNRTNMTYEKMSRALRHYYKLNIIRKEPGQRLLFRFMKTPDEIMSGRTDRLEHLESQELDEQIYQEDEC
# Sequence of ETV1 (P50549 whole entry): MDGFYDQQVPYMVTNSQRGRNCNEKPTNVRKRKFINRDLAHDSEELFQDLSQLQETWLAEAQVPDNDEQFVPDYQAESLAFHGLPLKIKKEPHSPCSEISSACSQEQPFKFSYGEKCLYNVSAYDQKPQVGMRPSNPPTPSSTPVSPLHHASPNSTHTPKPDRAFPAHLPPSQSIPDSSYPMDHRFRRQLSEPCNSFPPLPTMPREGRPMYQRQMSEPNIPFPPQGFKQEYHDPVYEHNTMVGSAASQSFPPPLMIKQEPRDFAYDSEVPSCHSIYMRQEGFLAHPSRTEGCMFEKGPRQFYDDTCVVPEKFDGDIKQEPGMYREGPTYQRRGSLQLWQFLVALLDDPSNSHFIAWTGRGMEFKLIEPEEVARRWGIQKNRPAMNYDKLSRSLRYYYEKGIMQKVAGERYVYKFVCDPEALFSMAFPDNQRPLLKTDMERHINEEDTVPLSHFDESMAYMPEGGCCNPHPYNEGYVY
# Sequence of ETV5 (P41161 whole entry): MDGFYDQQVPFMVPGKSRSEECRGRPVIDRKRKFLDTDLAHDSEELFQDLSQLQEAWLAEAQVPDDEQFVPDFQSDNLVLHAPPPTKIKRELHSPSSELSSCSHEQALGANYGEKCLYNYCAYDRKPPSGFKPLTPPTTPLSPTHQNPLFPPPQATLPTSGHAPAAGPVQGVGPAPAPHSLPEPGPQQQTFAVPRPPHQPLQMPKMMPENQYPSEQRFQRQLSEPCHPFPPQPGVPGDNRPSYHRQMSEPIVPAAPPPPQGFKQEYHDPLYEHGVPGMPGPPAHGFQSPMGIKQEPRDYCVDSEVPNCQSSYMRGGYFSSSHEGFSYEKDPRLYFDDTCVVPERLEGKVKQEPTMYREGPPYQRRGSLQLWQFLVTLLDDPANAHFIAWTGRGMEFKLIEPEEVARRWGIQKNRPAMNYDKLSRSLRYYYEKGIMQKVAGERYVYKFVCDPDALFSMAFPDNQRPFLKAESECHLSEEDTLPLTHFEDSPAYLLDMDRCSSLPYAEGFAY
sequence,measurement,setting,value
CATTTT,binding signal,FEV,"1.19 fold enrichment (6-mer frequency, TF over GST control)"
same,binding signal,ETV5,"1.23 fold enrichment (6-mer frequency, TF over GST control)"
same,binding signal,HSF1,"1.19 fold enrichment (6-mer frequency, TF over GST control)"
same,binding signal,SPIC,"1.18 fold enrichment (6-mer frequency, TF over GST control)"
same,binding signal,ELF4,"1.32 fold enrichment (6-mer frequency, TF over GST control)"
same,binding signal,ELK4,"1.32 fold enrichment (6-mer frequency, TF over GST control)"
same,binding signal,ETV2,"1.35 fold enrichment (6-mer frequency, TF over GST control)"
same,binding signal,ELF3,"1.21 fold enrichment (6-mer frequency, TF over GST control)"
same,binding signal,CRX,"1.04 fold enrichment (6-mer frequency, TF over GST control)"
same,binding signal,ETV1,"1.24 fold enrichment (6-mer frequency, TF over GST control)"
same,binding signal,ERF,"1.22 fold enrichment (6-mer frequency, TF over GST control)"
same,binding signal,ETV3L,"1.24 fold enrichment (6-mer frequency, TF over GST control)"
same,binding signal,ETS2,"1.1 fold enrichment (6-mer frequency, TF over GST control)"
same,binding signal,SPDEF,"1.06 fold enrichment (6-mer frequency, TF over GST control)"
same,binding signal,ETV7,"1.2 fold enrichment (6-mer frequency, TF over GST control)"
same,binding signal,ELF5,"1.22 fold enrichment (6-mer frequency, TF over GST control)"
same,binding signal,ETV3,"1.18 fold enrichment (6-mer frequency, TF over GST control)"
same,binding signal,ETV6,"1.28 fold enrichment (6-mer frequency, TF over GST control)"
